# Laboratory results taken from PubChem BioAssay (Tox21).
# Several values for one entry are separate records, joined by “and”; a condition that tells them apart may be missing. Equal values may be shown once. Inconclusive results are not listed. Values without a mark were called inactive. Activity calls are given as the source filed them. The call rests on the fitted dose curve; in most records, active means well fitted cell-killing curve with a large enough effect in the repeat runs; inconclusive means weak or mixed curves; inactive means no such curve, though single readings can be large or run the other way.
# Assay: qHTS assay to identify small molecule agonists of the peroxisome proliferator-activated receptor delta (PPARd) signaling pathway - cell viability counter screen (AID 743211); further: nearly all actives have a fitted effect of over 55% in size
# Conditions: PPARd-bla HEK293H viability, CellTiter-Glo luminescence, 17 h; series mostly up to 62.6 µM; activity change, negative = cytotoxicity: at the top concentration
# From the text: U.S. Tox21 Program National Center for Advancing Translational Sciences [NCATS] NIH Chemical Genomics Center [NCGC] U.S. Environmental Protection Agency [EPA] National Institutes of Environmental Health Sciences [NIEHS] National Toxicology Program [NTP] U.S. Food and Drug Administration [FDA] Tox21 Assay Overview: The peroxisome proliferator-activated receptors (PPARs) are lipid-activated transcription factors of the nuclear receptor superfamily with three distinct subtypes namely PPAR alpha, PPAR delta (PPARd) and PPAR gamma. All these subtypes heterodimerizes with Retinoid X receptor (RXR) and have different physiological functions. […] To identify the compounds that activate PPAR-delta signaling, GeneBLAzer PPAR delta UAS-bla HEK293H cell line (Invitrogen, Carlsbad, CA, USA) containing a beta-lactamase reporter gene under the control of an Upstream Activator Sequence (UAS) was used to screen the Tox21 compound library. The cytotoxicity of the Tox21 compound library against the PPARd-bla cell line was tested in parallel by measuring the cell viability using CellTiter-Glo assay (Promega, Madison, WI) in the same wells.
# Tox21 Assay Protocol Summary: PPARd-bla cells were dispensed at 3000 cells/6uL/well in 1536-well black wall/clear bottom plates using a Multidrop Combi (Thermo Fisher Scientific, Waltham, MA) dispenser. After the assay plates were incubated at 37 C and 5% CO2 for 5 h, 23 nL of compounds dissolved in DMSO, positive controls or DMSO only was transferred to the assay plate by a Pintool station (Kalypsys, San Diego, CA). The assay plates were incubated at 37C for 17 h. After 1 uL of LiveBLAzerTM B/G FRET substrate was added using a Bioraptr Flying Reagent Dispenser (FRD) workstation (Beckman Coulter, Indianapolis, IN, USA), the plates were incubated at room temperature for 2 h, and fluorescence intensity was measured by an Envision plate reader (PerkinElmer, Shelton, CT). For cell viability readout that measures cytotoxicity, 3 ul/well of CellTiter-Glo reagent was added into the assay plates using a Bioraptr FRD. After 30 min incubation at room temperature, the luminescence intensity in the plates was measured using a ViewLux plate reader (PerkinElmer).
# On the % scale 0 is the no-effect control and ±100 the full control effect; potency means the concentration at half of the fitted maximal effect.
Structure (SMILES),"activity change, negative = cytotoxicity",Potency
COC(=O)N(C(=O)N1CO[C@@]2(C(=O)OC)Cc3cc(Cl)ccc3C2=N1)c1ccc(OC(F)(F)F)cc1,-21.5%,–
CCCCCCCCCCCCCCCCCCn1cc[n+](C)c1,–,10.9 µM (active)
CCCOCC(=Nc1ccc(Cl)cc1C(F)(F)F)n1ccnc1,–,13.8 µM (active)
N#CCCC(Br)(C#N)CBr (stereo not given),-23.5%,–
O=[N+]([O-])O.O=[N+]([O-])O.[Cd],–,1.95 µM (active)
COP(=O)(OC)SCn1c(=O)oc2cc(Cl)cnc21,-8.56%,–
CN(C)S(=O)(=O)N(SC(F)(Cl)Cl)c1ccccc1,–,24.5 µM (active)
C[C@@H]1O[C@@H](O[C@@H]2C=C3CC[C@@H]4[C@H](CC[C@]5(C)[C@@H](c6ccc(=O)oc6)CC[C@]45O)[C@@]3(C)CC2)[C@H](O)[C@H](O)[C@H]1O,–,0.0188 µM (active)
Clc1ccc(-c2ccc(Cl)c(Cl)c2Cl)c(Cl)c1Cl,–,20.8 µM (active)
CN(C)CCc1c[nH]c2cccc(O)c12,-7.57% [at 81.1 µM],–
CCN(CC)c1c([N+](=O)[O-])cc(C(F)(F)F)c(N)c1[N+](=O)[O-],-12%,–
Oc1ccc(C2(c3ccc(O)cc3)CCCCC2)cc1,–,41.3 µM (active)
Cc1cc(C)c(C2=C(OC(=O)CC(C)(C)C)C3(CCCC3)OC2=O)c(C)c1,0.637% [at 81.1 µM],–
COc1cc(N)c(Cl)cc1C(=O)NC1CN2CCC1CC2 (stereo not given),0.719%,–
CCN,2.31% [at 81.1 µM],–
Clc1ccc(CCC(Cn2ccnc2)Sc2c(Cl)cccc2Cl)cc1 (stereo not given),–,29.8 µM (active)
Cn1cc(C2=C(c3cn(C4CCN(Cc5ccccn5)CC4)c4ccccc34)C(=O)NC2=O)c2ccccc21,-25.2%,–
[Cd+2].[Cl-].[Cl-],–,2.21 µM (active) and 1.38 µM (active)
[Hg+2].[I-].[I-],–,2.19 µM (active)
CC(C)OC(=O)C(O)(c1ccc(Cl)cc1)c1ccc(Cl)cc1,-10.6%,–

Structure (SMILES),"activity change, negative = cytotoxicity",Potency
COc1ccc(/C(=C/C(=O)N2CCOCC2)c2ccc(Cl)cc2)cc1OC,-12.5%,–
CC(=O)[O-].CC(=O)[O-].O.O.[Cd+2],–,0.765 µM (active)
CC(C)[C@H](C(=O)O[C@H](C#N)c1cccc(Oc2ccccc2)c1)c1ccc(Cl)cc1,-4.54%,–
C1CCC2CCCCC2C1 (stereo not given),1.01% [at 81.1 µM],–
Clc1ccc(C(Cl)(Cl)Cl)c(Cl)c1,-12.8% [at 81.1 µM],–
Clc1ccc(C(c2ccc(Cl)cc2)C(Cl)(Cl)Cl)cc1,–,49.3 µM (active) and 38.9 µM (active)
CC(C)CCCCCOC(=O)c1ccccc1C(=O)OCCCCCC(C)C,0.0552%,–
FC(Cl)(Cl)Cl,4.57%,–
CC(C)[C@H](C(=O)OC(C#N)c1cccc(Oc2ccccc2)c1)c1ccc(OC(F)F)cc1 (stereo not given in full),1.95%,–
O=c1c(C2CC(c3ccc(-c4ccc(Br)cc4)cc3)Cc3ccccc32)c(O)sc2ccccc12 (stereo not given),–,29.8 µM (active)
CCCN(CCC)CCc1c[nH]c2ccccc12,-17.1% [at 81.1 µM],–
O=C1c2ccccc2C(=O)C1C(=O)C(c1ccccc1)c1ccc(Cl)cc1 (stereo not given),–,24.5 µM (active)
C[C@@H]1CC[C@@]2(OC1)O[C@H]1[C@@H](O)[C@H]3[C@@H]4CC[C@H]5C[C@@H](O[C@@H]6O[C@H](CO)[C@H](O[C@@H]7O[C@H](CO)[C@@H](O)[C@H](O[C@@H]8OC[C@@H](O)[C@H](O)[C@H]8O)[C@H]7O[C@@H]7O[C@H](CO)[C@@H](O)[C@H](O[C@@H]8O[C@H](CO)[C@@H](O)[C@H](O)[C@H]8O)[C@H]7O)[C@H](O)[C@H]6O)[C@H](O)C[C@]5(C)[C@H]4CC[C@]3(C)[C@H]1[C@@H]2C,–,5.83 µM (active)
ClC1=C(Cl)[C@]2(Cl)[C@H]3[C@H]([C@H]4C=C[C@H]3C4)[C@@]1(Cl)C2(Cl)Cl,-3.36%,–
CN(C)C(=S)S,–,546 nM (active) and 5.49 µM (active)
Cc1ccc(OP(=O)(Oc2ccccc2)Oc2ccccc2)cc1,-28.3% [at 81.1 µM],–
FC(F)(F)c1cccc(C2=CCN(CCc3ccc4ccccc4c3)CC2)c1,-12.3%,–
O=C(CCl)Nc1ccccc1,–,49 µM (active)
Nc1ccc(Sc2ccc(N)cc2)cc1,19.9%,–
ClC1=C(Cl)C2(Cl)C3C(Cl)C=CC3C1(Cl)C2(Cl)Cl (stereo not given),–,38.9 µM (active)
